Compound activity (PubChem BioAssay)
Sfp PPTase inh = qHTS Assay for Inhibitors of Bacillus subtilis Sfp phosphopantetheinyl transferase (PPTase); AID 1490, 2009; 310,000 tested, 3.5% active; 4'-phosphopantetheinyl transferase ffp (Bacillus subtilis), Q9F4F7; Biochemical Sfp PPTase activity, qHTS; Potency, µM, hits mostly inhibitors;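 note: the enzyme is Sfp with the accession as filed and its product quenches rhodamine fluorescence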
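Compounds were incubated with enzyme (final 15 nM) for 15 min at room temperature before substrate addition started the reaction. Fluorescence at 525 nm excitation, 598 nm emission was recorded immediately and after 30 minutes.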
Tau FP inhib = qHTS for Inhibitors of Tau Fibril Formation, Fluorescence Polarization | Potency, µM (top dose mostly 57.7 µM), hits mostly inhibitors | AID 1468, 2008 | K18 P301L tau heparin fibrillization, Alexa594 FP, 6 h | 280,000 tested, 0.39% active | Microtubule-associated protein tau (Homo sapiens), P10636; note: nearly all actives have a fitted effect of over 55% in size
Target sequence (P10636 561-689 P618L limits assumed): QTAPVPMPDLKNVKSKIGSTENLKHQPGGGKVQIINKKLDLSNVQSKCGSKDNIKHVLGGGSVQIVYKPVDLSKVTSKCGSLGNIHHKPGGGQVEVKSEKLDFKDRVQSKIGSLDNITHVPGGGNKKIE
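Human tau K18 […] P301L fragment, 15 uM unlabeled plus 0.24 uM Alexa 594-labeled tau (final), with compound and 20 uM heparin in 100 mM sodium acetate pH 7; 6 hr at 37 C, then Alexa 594 FP read.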
KDM4E inh = qHTS Assay for Inhibitors of Human Jumonji Domain Containing 2E (JMJD2E); Lysine-specific demethylase 4E (Homo sapiens), B2RXH2; JMJD2E catalytic domain, FDH-coupled NADH fluorescence (FDH is formaldehyde dehydrogenase); Potency, µM (titrated, usually from 57.1 µM), usual class: inhibitors; 230,000 tested, 1.6% active; AID 2147, 2009; active = well fitted inhibition curve with a large enough effect, not every such curve was filed as active; inconclusive = small, poorly fitted or top-dose-only effect, or another doubt; inactive = no such curve, though single readings can be large or run the other way; note: nearly all actives have a fitted effect of over 50% in size
Target sequence (B2RXH2 1-337 limits assumed): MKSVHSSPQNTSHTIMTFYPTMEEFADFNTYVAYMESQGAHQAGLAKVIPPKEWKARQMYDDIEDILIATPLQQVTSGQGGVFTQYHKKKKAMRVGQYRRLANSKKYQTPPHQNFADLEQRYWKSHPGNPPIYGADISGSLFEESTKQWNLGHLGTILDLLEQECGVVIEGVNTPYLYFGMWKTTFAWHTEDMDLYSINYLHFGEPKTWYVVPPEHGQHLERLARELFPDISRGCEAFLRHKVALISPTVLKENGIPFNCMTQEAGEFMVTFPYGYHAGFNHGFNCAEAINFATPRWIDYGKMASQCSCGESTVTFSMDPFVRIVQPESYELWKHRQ
FBPA coupling cs = qHTS Assay for Inhibitors of Fructose-1,6-bisphosphate Aldolase from Giardia Lamblia: Coupling assay counterscreen; coupling enzyme system counterscreen, AmpLite Red fluorescence; activity change, negative = inhibition, % at 58.2 µM, hits read low; 290,000 tested, 0.67% active; in the data active = activity change below about -30%
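Activity here indicates interference with the coupling reaction, not aldolase inhibition. Compounds at 57.5 uM final met coupling enzymes for 10 min at RT; substrate and AmpLite Red detection followed, with a 525/598 nm fluorescence read after 20 min.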
Tau fluor cs = Counterscreen qHTS for Inhibitors of Tau Fibril Formation, Fluorescence Polarization | 280,000 tested, 0.93% active | Potency, µM (top dose mostly 57.7 µM) | tau K18 P301L Alexa594 fluorescence, heparin fibrillization | AID 1463, 2008; note: nearly all actives have a fitted effect of over 55% in size
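Human K18 P301L tau (15 uM unlabeled plus 0.24 uM Alexa 594-labeled, final) in 100 mM sodium acetate pH 7 was mixed with compound and 20 uM heparin and incubated 6 hr at 37 C.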
Tau ThT inhib = qHTS for Inhibitors of Tau Fibril Formation, Thioflavin T Binding; recombinant tau K18 P301L (four-repeat tau fragment), heparin-induced fibrillization, ThT fluorescence; Potency, µM (series often up to 57.4 µM), usual class: inhibitors; 270,000 tested, 2.1% active; note: nearly all actives have a fitted effect of over 55% in size
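Heparin-induced (20 uM) aggregation of recombinant human K18 P301L tau, 15 uM unlabeled with 0.24 uM labeled, pH 7 acetate buffer, 6 hr at 37 C with compound. Fibrils quantified by 30 uM ThT fluorescence after 1 hr ambient incubation.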
Each line names hits and unclear results; the compound was inactive in the other large screens; ! = not confirmed by another sample; [ ] = another dose, or the depositor's remark. The list is not random: actives were taken first. Their share in the collection is about 5.3%. Unless noted, calls come from the whole dose curve; as a rule, active = well fitted curve in the direction sought with a large enough effect; inconclusive = small, poorly fitted or top-dose-only effect, or another doubt; inactive = no such curve, though single readings can be large; an effect the other way counts as inactive or inconclusive.

CCN(CC)c1ccc(/C=N/NC(=O)c2ccc(Br)o2)cc1	Tau fluor cs inconclusive, Tau ThT inhib 3.2µM
O=S(=O)(Nc1cc(Sc2cccc3cccnc23)c(O)c2ccccc12)c1ccccc1	Sfp PPTase inh 10µM, Tau FP inhib inconclusive, KDM4E inh 28µM, FBPA coupling cs -55, Tau fluor cs 16µM[quencher], Tau ThT inhib 16µM
O=C1NC(=O)C(c2ccccc2[N+](=O)[O-])=C1Nc1ccc(O)c(Cl)c1	Sfp PPTase inh 56µM!, Tau FP inhib inconclusive, Tau fluor cs inconclusive, Tau ThT inhib 7.9µM
CC1=C(C(=O)Nc2cc(C)cc(C)c2)C2(CCCCC2)OC1=O	none (no result: Sfp PPTase inh, KDM4E inh, FBPA coupling cs)
COc1ccc(NC(=S)Nc2ccc(OCc3ccccc3)cc2)c(OC)c1	Tau FP inhib inconclusive, Tau fluor cs 14µM[quencher], Tau ThT inhib inconclusive
COc1ccc(-c2cnnc(N/N=C/c3ccc(C)o3)n2)cc1	Tau ThT inhib 2.8µM
COc1ccc2nc3sc(C(=O)NCc4cccs4)c(N)c3cc2c1	KDM4E inh inconclusive, Tau fluor cs inconclusive, Tau ThT inhib 16µM
CC(C)(C)c1ccc2c(S(=O)(=O)O)c(C(C)(C)C)ccc2c1	none (no result: Tau FP inhib, KDM4E inh, FBPA coupling cs, Tau fluor cs, Tau ThT inhib)
COc1ccc(-c2cc(-c3cccs3)c(C#N)c(SCC(=O)NCc3ccccc3)n2)cc1	KDM4E inh inconclusive
CCOC(=O)CSc1nc(N)c(C#N)c(-c2cccs2)c1C#N	Tau FP inhib inconclusive
COc1ccc(CNC(=O)C2CCN(c3nc(-c4ccccc4)nc4c3CCC4)CC2)cc1	Sfp PPTase inh 50µM (no result: Tau FP inhib, KDM4E inh, FBPA coupling cs, Tau fluor cs, Tau ThT inhib)
O=C(O)COc1ccc2c(c1)O/C(=C\c1cccs1)C2=O	KDM4E inh inconclusive (no result: Tau ThT inhib)
CC(=O)c1c2c3c(cccc3n(C)c1=O)C(=O)c1ccccc1-2	none (no result: Tau FP inhib, KDM4E inh, Tau fluor cs, Tau ThT inhib)
CC#CCN1c2ccccc2[C@]23C[C@@H](C(=O)OC)N(S(=O)(=O)c4ccc(Br)cc4)C2=NC(C(=O)OC)=C(C(=O)OC)[C@H]13	none
Clc1ccc(/C=N/N2CCCCC2)cc1	none
Cc1ccc(C)c(S(=O)(=O)Nc2cc(SCC(=O)O)c(O)c3ccccc23)c1	Sfp PPTase inh 3.5µM, Tau FP inhib 7.9µM, FBPA coupling cs -53, Tau fluor cs inconclusive, Tau ThT inhib 3.5µM
CC(C)OC(=S)N/C(=N\S(=O)(=O)c1ccccc1)c1ccccc1	Sfp PPTase inh 14µM
CN(CCOC(=O)/C=C/c1ccco1)Cc1ccccc1	Sfp PPTase inh 20µM, Tau ThT inhib inconclusive
CN1C2CCC1/C(=C\c1ccccc1)C(=O)/C2=C\c1ccccc1	Tau FP inhib inconclusive, Tau ThT inhib 16µM
CN1C(=O)C(CC(=O)Nc2ccc(Cl)cc2)N(Cc2ccco2)C1=S (stereo unspecified)	Sfp PPTase inh 17.8µM
Oc1cccc2c(NC(=S)Nc3ccc(SC(F)F)cc3)cccc12	Sfp PPTase inh inconclusive, Tau FP inhib inconclusive, KDM4E inh inconclusive, FBPA coupling cs -43.5, Tau fluor cs 11.2µM[quencher], Tau ThT inhib 10µM
Cc1ccc2c(c1)c1cccc3c1n2CCN3CCC(N)=O	Tau FP inhib inconclusive, KDM4E inh inconclusive, Tau fluor cs inconclusive, Tau ThT inhib 11µM
COc1ccc(C2(CNC(=O)/C=C/c3ccco3)CCCC2)cc1OC	Sfp PPTase inh 22µM, KDM4E inh inconclusive
CCCCCc1nn2cc(-c3ccccc3)nc2s1	Tau ThT inhib inconclusive (no result: Sfp PPTase inh, KDM4E inh, FBPA coupling cs)
CNC(=S)Nc1ccc(C)cc1	none
O=C(C1CC1)N1CCc2cc(Br)cc(S(=O)(=O)Nc3ccc(C(F)(F)F)cc3)c21	none (no result: Sfp PPTase inh, KDM4E inh, FBPA coupling cs)
Cc1ccc(N=Nc2c(N)nn(-c3ccccc3)c2N)cc1	Tau fluor cs inconclusive, Tau ThT inhib 4.5µM
Cc1cnc(NC(=O)CCCc2nc3ccccc3s2)s1	Sfp PPTase inh 40µM, KDM4E inh inconclusive
Cc1cn([C@H]2C[C@@H](N=[N+]=[N-])[C@@H](CO)O2)c(=O)[nH]c1=O	none (no result: Sfp PPTase inh, FBPA coupling cs)
